Results reported in PubChem BioAssay (NCI).
Compounds without any hit were thinned out: in the full panel of roughly 83,000, 20% have a hit.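 Percent growth is the endpoint: 0 to 100 indicates growth inhibition (40 means 60% inhibition), 0 means no net growth, and negative values indicate cell death.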 Active and inactive are the calls of the source. The calls were made as follows: active = growth percent below 10; inactive = the rest.

Tests used:
Assay in all cases: NCI-60 one-dose screen, 48 h (100 = growth as untreated, 0 = no growth, -100 = all killed)
Settings in all cases: 10 µM unless noted
SN12C renal = tested on: SN12C renal
UO-31 renal = tested on: UO-31 renal
TK-10 renal = tested on: TK-10 renal
ACHN renal = tested on: ACHN renal
CAKI-1 renal = tested on: CAKI-1 renal
A498 renal = tested on: A498 renal
CCRF-CEM leukemia = tested on: CCRF-CEM leukemia
MOLT-4 leukemia = tested on: MOLT-4 leukemia
SR leukemia = tested on: SR leukemia

Measured: growth

Nc1ccc(-c2nc3cc(Oc4ccc(Oc5ccc6[nH]c(-c7ccc(N)cc7)nc6c5)cc4)ccc3[nH]2)cc1
inactive: SN12C renal 90.4% | UO-31 renal 97.7% | TK-10 renal 112% | ACHN renal 101% | CAKI-1 renal 120% | A498 renal 91.5% | CCRF-CEM leukemia 100% | MOLT-4 leukemia 96.8% | SR leukemia 91.9%

FC(F)(F)c1cccc(Nc2nc3ccccc3nc2Nc2cccc(C(F)(F)F)c2)c1
active: UO-31 renal -74.7% | TK-10 renal -50.1% | ACHN renal -21.5% | CAKI-1 renal -1.66% | CCRF-CEM leukemia -2.8% | MOLT-4 leukemia -11.2% | SR leukemia -29.4%
inactive: SN12C renal 32.3% | A498 renal 54%

COc1cc(NC(=O)CCSc2nc3ccccc3c(=O)n2Cc2ccccc2)cc(OC)c1OC
inactive: SN12C renal 82.9% | UO-31 renal 45.7% | TK-10 renal 108% | ACHN renal 78.5% | CAKI-1 renal 72.5% | A498 renal 64.6% | CCRF-CEM leukemia 74.5% | MOLT-4 leukemia 69.3%

CCCCNc1nc(NC(C)(C)C)nc(NC(C)(C)C)n1
inactive: SN12C renal 56.1% | UO-31 renal 37.4% | TK-10 renal 55.9% | ACHN renal 62.9% | CAKI-1 renal 51.3% | A498 renal 45.4% | CCRF-CEM leukemia 42.4% | MOLT-4 leukemia 39.1% | SR leukemia 33.6%

Cc1ccc(Nc2nc(N)c3ccccc3n2)cc1Cl
active: SR leukemia 1.13%
inactive: SN12C renal 65.4% | UO-31 renal 57.2% | TK-10 renal 81.5% | ACHN renal 64.4% | CAKI-1 renal 39.7% | A498 renal 72.3% | CCRF-CEM leukemia 48.3% | MOLT-4 leukemia 48.9%

O=c1cc(NC2CCN(CCCc3ccccc3)CC2)c2cc(Cl)ccc2o1
inactive: ACHN renal 10.3%
active: SN12C renal 6.09% | UO-31 renal -10.4% | TK-10 renal -13.9% | CAKI-1 renal -10.6% | A498 renal -19% | CCRF-CEM leukemia 3.59% | MOLT-4 leukemia 1.27% | SR leukemia -11.4%

Oc1c(C(Nc2ccccn2)c2cccc(Oc3ccccc3)c2)ccc2cccnc12 (centres undefined)
active: SN12C renal -89.4% | UO-31 renal -90.4% | TK-10 renal -90.9% | ACHN renal -88.8% | CAKI-1 renal -90.3% | A498 renal -61% | CCRF-CEM leukemia -59% | MOLT-4 leukemia -70.1% | SR leukemia -49.7%

CCc1ccc(CNCC(O)c2ccccc2)cc1 (centres undefined)
inactive: SN12C renal 76.4% | UO-31 renal 34.6% | TK-10 renal 80.7% | ACHN renal 72.2% | CAKI-1 renal 66.4% | A498 renal 67.8% | CCRF-CEM leukemia 28.7% | MOLT-4 leukemia 19.2%
active: SR leukemia 3.88%

COc1ccc2sc(N(Cc3cccnc3)C(=O)c3ccc(C#N)cc3)nc2c1
inactive: SN12C renal 80% | UO-31 renal 75.6% | TK-10 renal 96.6% | ACHN renal 91.2% | CAKI-1 renal 91.9% | A498 renal 89.6% | CCRF-CEM leukemia 72.1% | MOLT-4 leukemia 57.8% | SR leukemia 66.4%

CC(C)CCNCC(O)Cn1c2ccccc2c2ccccc21 (centres undefined)
active: UO-31 renal -14.4% | ACHN renal 2.8% | CAKI-1 renal -0.189% | A498 renal 3.02% | MOLT-4 leukemia 2.44% | SR leukemia 3.35%
inactive: SN12C renal 19.4% | TK-10 renal 33.1% | CCRF-CEM leukemia 13%

CCOC(=O)c1cnc2ccc(Cl)cc2c1NCCCN(C)C
active: UO-31 renal -22.8% | CAKI-1 renal -4.21% | CCRF-CEM leukemia -4.96% | MOLT-4 leukemia -5.58% | SR leukemia -5.95%
inactive: SN12C renal 18.1% | TK-10 renal 33.8% | ACHN renal 18.3% | A498 renal 31%

COc1ccc(OC)c(N(CCN2C(=O)c3ccccc3C2=O)C(=O)CCl)c1
active: UO-31 renal -92.1% | CCRF-CEM leukemia -57.4% | SR leukemia -48.6%
inactive: SN12C renal 90.5% | TK-10 renal 110% | ACHN renal 78.8% | CAKI-1 renal 29.9% | A498 renal 72.4% | MOLT-4 leukemia 54.6%

COc1cc(C(C)n2cc(-c3ccccc3)nn2)ccc1OC1CCCCC1 (centres undefined)
inactive: SN12C renal 67.7% | UO-31 renal 56.9% | TK-10 renal 75.3% | ACHN renal 51.1% | CAKI-1 renal 48.7% | A498 renal 49.3% | CCRF-CEM leukemia 55.3% | MOLT-4 leukemia 50.1%

COc1ccc(-c2nc(N3CCN(C(=O)C4CCCCC4)CC3)c3c4c(sc3n2)CCCC4)cc1
active: UO-31 renal -7.01% | TK-10 renal -40.1% | CAKI-1 renal -12.1% | CCRF-CEM leukemia 5.79% | MOLT-4 leukemia 1.83% | SR leukemia -33.2%
inactive: SN12C renal 77.2% | ACHN renal 33.5% | A498 renal 57.1%

CCOC(=O)c1c(Cl)c2c(n1Cc1ccccc1)-c1oncc1CCC2
inactive: SN12C renal 63.9% | UO-31 renal 72.4% | TK-10 renal 98.9% | ACHN renal 65.8% | CAKI-1 renal 59.5% | A498 renal 56.9% | CCRF-CEM leukemia 59.7% | MOLT-4 leukemia 52.6%
active: SR leukemia 0.79%

CCOC(=O)c1cc2c(n1Cc1ccccc1OC)-c1oncc1CCC2
active: A498 renal -2.62% | CCRF-CEM leukemia 8.18% | SR leukemia 4.65%
inactive: SN12C renal 53.3% | UO-31 renal 45.2% | TK-10 renal 59.4% | ACHN renal 53.4% | CAKI-1 renal 35.8% | MOLT-4 leukemia 28.4%

CCOc1ccccc1CN1CCc2nc3cc(C(C)(C)C)[nH]n3c(=O)c2C1
inactive: SN12C renal 104% | UO-31 renal 93.4% | TK-10 renal 97.6% | ACHN renal 95.4% | CAKI-1 renal 99.9% | A498 renal 101% | CCRF-CEM leukemia 91.8% | MOLT-4 leukemia 94.7% | SR leukemia 88.5%

CC(=O)n1cc(-c2c[nH]c3ccccc23)c(-c2ccc(Cl)cc2)n1
inactive: SN12C renal 99.8% | UO-31 renal 60.5% | TK-10 renal 94.9% | ACHN renal 78.5% | CAKI-1 renal 61.2% | A498 renal 71.6% | CCRF-CEM leukemia 82.2% | MOLT-4 leukemia 88.2% | SR leukemia 92.9%

O=NN(C(=O)NC1CCC(C(=O)O)CC1)C1CCC(C(=O)O)CC1 (centres undefined)
inactive: SN12C renal 103% | UO-31 renal 92.8% | TK-10 renal 110% | ACHN renal 100% | CAKI-1 renal 90.2% | A498 renal 103% | CCRF-CEM leukemia 91.9% | MOLT-4 leukemia 102% | SR leukemia 95%

Brc1ccc(Nc2nc3ccccc3nc2Nc2ccc(Br)cc2)cc1
active: SN12C renal -9.63% | UO-31 renal -25.7% | TK-10 renal -55.4% | ACHN renal 4.91% | CAKI-1 renal -16.3% | A498 renal -18.1% | CCRF-CEM leukemia -15% | MOLT-4 leukemia -21.4% | SR leukemia -23.5%

N#Cc1c(N)nc2c(c1N)C(c1ccc(F)cc1)c1ccc(N)cc1O2 (centres undefined)
inactive: SN12C renal 104% | UO-31 renal 105% | TK-10 renal 116% | ACHN renal 102% | CAKI-1 renal 91.3% | A498 renal 58.4% | CCRF-CEM leukemia 99.9% | MOLT-4 leukemia 96.4% | SR leukemia 93%

CCCCc1ccc(NS(=O)(=O)c2cc3c4c(c2)CCN4C(=O)CC3)cc1
active: SN12C renal 9.46% | UO-31 renal 5.85% | CAKI-1 renal 9.87% | A498 renal -27.7% | CCRF-CEM leukemia 5.87% | MOLT-4 leukemia 1.64% | SR leukemia 3.07%
inactive: TK-10 renal 33.8% | ACHN renal 15.5%

Cn1c(=O)n(C)c2cc(CNCCNc3ccnc4cc(Cl)ccc34)ccc21
active: ACHN renal 4.21% | SR leukemia 3.33%
inactive: SN12C renal 63.3% | UO-31 renal 36.9% | TK-10 renal 62.3% | CAKI-1 renal 66.2% | A498 renal 72.3% | CCRF-CEM leukemia 58.5% | MOLT-4 leukemia 61.1%

COc1cc(CNC(=O)c2ccsc2Nc2ccnc(C(F)(F)F)c2)ccc1O
inactive: SN12C renal 94.6% | UO-31 renal 82.7% | TK-10 renal 99.8% | ACHN renal 98.2% | CAKI-1 renal 95.7% | A498 renal 93% | CCRF-CEM leukemia 83.7% | MOLT-4 leukemia 85.4%

Cc1ccc(CN2CCC(C(=O)Nc3ccc(-c4cc5ccccc5[nH]4)cc3)CC2)o1
inactive: SN12C renal 60.7% | UO-31 renal 47.5% | TK-10 renal 73% | ACHN renal 44.3% | CAKI-1 renal 71.7% | SR leukemia 14.1%
active: A498 renal 4.02% | CCRF-CEM leukemia 8.89% | MOLT-4 leukemia -4.18%

O=C(N/N=C/c1ccccc1O)C(=O)Nc1ccc(F)cc1
inactive: SN12C renal 44.5% | UO-31 renal 19.3% | TK-10 renal 53.8% | ACHN renal 30.4% | CAKI-1 renal 22.7% | A498 renal 92.4% | CCRF-CEM leukemia 23% | MOLT-4 leukemia 21.3% | SR leukemia 23.3%

COc1cccc(-c2nn(C)c3sc(C(=O)NCCN4CCN(c5ccccc5F)CC4)cc23)c1
active: CCRF-CEM leukemia 1.87% | MOLT-4 leukemia 7.79% | SR leukemia -39.5%
inactive: SN12C renal 60.9% | UO-31 renal 65.9% | TK-10 renal 83.9% | ACHN renal 85.3% | CAKI-1 renal 68% | A498 renal 39%

O=C(Nc1ccsc1C(=O)NC1CCCCC1)c1ccc(F)cc1
inactive: SN12C renal 98.3% | UO-31 renal 94.4% | TK-10 renal 114% | ACHN renal 101% | CAKI-1 renal 95.6% | A498 renal 95.5% | CCRF-CEM leukemia 66.6% | MOLT-4 leukemia 95.6% | SR leukemia 79.4%
